Pol kappa inh: DNA polymerase kappa (human) inhibition | purified Pol kappa, fluorescent DNA synthesis assay, 10 min | Potency, µM (series often up to 107 µM), for inactives: at the top dose activity, negative = inhibition, actives largely listed as inhibitors | 400,000 compounds, 0.53% hits; note: potency is the fitted concentration of half-maximal effect; % is set by controls: 0 for no effect and ±100 for the full control effect
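Enzyme at 10 nM met test compounds for 15 min at room temperature. Substrate addition (50 nM final) began the reaction, which was monitored by fluorescence at 0 and 10 min.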
POLB inh: DNA polymerase beta (human) inhibition. Pol beta primer extension/strand displacement, fluorescence kinetic. Potency, µM (series often up to 114 µM), for inactives: top-dose activity change, negative = inhibition, hits mostly inhibitors. 340,000 compounds, 1.3% hits. AID 485314; note: potency is the fitted concentration of half-maximal effect; % is set by controls: 0 for no effect and ±100 for the full control effect
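Homogeneous kinetic assay of primer extension and strand displacement by 10 nM Pol beta, preincubated 15 min at room temperature with compound before 50 nM substrate (final) was added. Read at 0 and 10 min; four-parameter Hill fit.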
PI5P4K alpha inh: blocks human PI5P4K alpha kinase activity; AID 652105; P48426; PI5P4Kalpha enzyme, ADP-Glo luminescence, 60 min; stronger effect = lower value; 330,000 compounds, 1.2% hits; max response, %; active = max response of -50% or lower; inconclusive = between -30% and -50%; inactive = -30% or higher; note: value at the top dose of about 77 µM; % is set by controls: 0 for no effect and ±100 for the full control effect
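Human PI5P4Kalpha with substrate in 0.038 M HEPES pH 7.4, 0.28 mM EGTA, 0.1% CHAPS, 5% DMSO; reaction started with 5 microM ATP (final), 60 min at room temperature. ADP formed read by ADP-Glo luminescence.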
WRN inhibitor: blocks human WRN helicase; Q14191; WRN helicase unwinding, fluorescent forked duplex, kinetic; Potency, µM (titrated, usually from 114 µM), for inactives: top-dose activity change, negative = inhibition, hits mostly inhibitors; 360,000 compounds, 0.46% hits; note: potency is the fitted concentration of half-maximal effect; % is set by controls: 0 for no effect and ±100 for the full control effect; nearly all actives have a fitted effect of over 55% in size
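Kinetic fluorescence helicase assay: unwinding of a quenched forked DNA duplex (100 nM final) with 2 mM ATP final raises red fluorescence (525/598 nm). Compounds sat 15 min at room temperature with 20 nM WRN beforehand.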
POLI inh: inhibitors of human DNA polymerase iota. Q9UNA4. 390,000 compounds, 1% hits. Pol iota fluorescent replication assay, 10 min. Potency, µM (titrated, usually from 115 µM), for the others: top-dose activity, negative = inhibition, usual class: inhibitors. AID 588590; note: potency is the fitted concentration of half-maximal effect
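Pol iota at 10 nM preincubated 15 min with compounds at room temperature; reaction started with fluorescent substrate, 50 nM final. Fluorescence read kinetically at 0 and 10 min; buffer-only wells as negative control.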
POLH inh: inhibitors of human DNA polymerase eta; Q9Y253; recombinant Pol eta, fluorescent DNA replication assay; Potency, µM (titrated, usually from 114 µM), for inactives: at the top dose activity change, negative = inhibition, hits mostly inhibitors; 390,000 compounds, 1.2% hits; AID 588591; note: potency is the fitted concentration of half-maximal effect; % is set by controls: 0 for no effect and ±100 for the full control effect
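Pol eta at 10 nM preincubated with compounds 15 min at room temperature; reaction started with fluorescent substrate (50 nM final) and read kinetically at 0 and 10 min.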
* = called active by the depositor; ? = inconclusive; . = no result shown; [ ] = dose if it differs, or a comment. Hits are enriched below; roughly 2.8% of the tested compounds scored in any of these assays. Unless noted, calls come from the whole dose curve; as a rule, active = well fitted curve in the direction sought with a large enough effect; inconclusive = small, poorly fitted or top-dose-only effect, or another doubt; inactive = no such curve, though single readings can be large; an effect the other way counts as inactive or inconclusive.

SMILES	Pol kappa inh	POLB inh	PI5P4K alpha inh	WRN inhibitor	POLI inh	POLH inh
CCc1ccc(S(=O)(=O)N(C(=O)Oc2ccccc2)c2ccc3oc(C)c(C(=O)OC)c3c2)cc1	-5%	-19%	.	.	-4%	1%
Cc1ccc(C(=O)Nc2ccc3c4c(cccc24)CC3)cc1[N+](=O)[O-]	-11%	-15%	0	-15%	0%	-13%
Cc1ccc(S(=O)(=O)n2ccc3c(OCCOCCSCC(NC(=O)OC(C)(C)C)C(=O)O)cccc32)cc1 (stereo not drawn)	?	71µM*	-6	-27%	28µM*	?
CN1CCN(C(=O)C2CCCN(S(=O)(=O)c3ccc(Br)cc3)C2)CC1 (stereo not drawn)	-1%	12%	-2	-21%	15%	-5%
N#CC(C#N)=C1C=CC=CN1/C(=C\c1ccco1)C(=O)c1ccc(Cl)cc1	-19%	1%	0	22µM*	?	-13%
CCOC(=O)c1ccc(CC(=O)c2ccc(O)c(O)c2O)o1	1.6µM*	1.1µM*	?	?	1µM*	?
CN(C)/C=C1\SC(=S)N(c2ccc(F)cc2)C1=O	-8%	1%	-6	-8%	-5%	-10%
COc1cc(OC)cc(C(=O)N/N=C\c2ccoc2)c1	-29%	28µM*	-28	-12%	?	?
CC1(C)CCN2CCC(C)(C)c3c(O)ccc1c32	-20%	0%	-54*	?	?	-6%
CC1(C)Cc2ccccc2C(N/N=C/c2ccc(Cl)cc2)=N1	-6%	-1%	71	-1%	11%	-6%
O=C(OC1Cc2c(O)cc(O)cc2OC1c1cc(O)c(O)c(O)c1-c1c(C2Oc3cc(O)cc(O)c3CC2OC(=O)c2cc(O)c(O)c(O)c2)cc(O)c(O)c1O)c1cc(O)c(O)c(O)c1 (stereo not drawn)	0.5µM*	.	.	.	.	.
CCOC(=O)c1cc(-c2ccccc2)n(CCCC(=O)Nc2ccccc2C)c1C	-3%[60.1 µM]	-25%	.	.	-9%	-8%
O=C(O)c1cccc(-n2c(O)c(C=C3N=c4ccccc4=N3)sc2=S)c1	-7%	10%	0	-20%	-13%	?
Cc1ccc(C)c(N2CCN(C(=O)Cn3c(=O)c4cccn4c4ccc(F)cc43)CC2)c1	-1%	2%	.	.	-2%	-12%
Oc1c(N=Nc2ccccn2)ccc2ccccc12	0%	-1%	-10	56µM*	49%	-26%
Cc1nnc2c3ccccc3nc(Nc3cccc(O)c3)n12	8%	-1%	.	.	29%	-16%
CCOC(=O)c1c(C)[nH]c(C)c1S(=O)(=O)N1CCC(C(=O)N2CCN(c3cccc(C)c3)C(C)C2)CC1 (stereo not drawn)	-12%[60.1 µM]	12%	.	.	5%	-14%
Fc1ccc(N2CCN(Cc3cccn3-c3nnc(N4CCN(C5CCCCC5)CC4)s3)CC2)cc1	2%	22%	.	.	6%	-8%
Cc1nnc(N/N=C/c2ccccc2O)n1N	-19%	0%	1	-6%	14µM*	-11%
CCCCn1c(N)c(N(CCC(C)C)C(=O)COC(=O)c2ccc([N+](=O)[O-])s2)c(=O)[nH]c1=O	-15%	.	-4	-6%	79µM*	?
CCc1ccc(NS(=O)(=O)c2c(-c3ccccc3)csc2C(=O)OC)cc1	0%	-11%	.	.	25%	-27%
O=C(Nc1ccon1)c1nc[nH]c1C(=O)N1CCN(c2ccccc2)CC1	-6%	.	-3	-2%	16%	-16%
Cc1nc2c(C(=O)NCCc3ccc(Cl)cc3)c[nH]n2c(=O)c1Cc1ccccc1F	-13%	?	.	.	71µM*	?
CCC(=O)/C=C1/Sc2ccc(OC)cc2N1CC	-3%	-11%	.	4%[57.1 µM]	28%	-1%
COc1ccc(C2=Nn3c(nnc3-c3ccccc3F)SC2)cc1OC1CCCC1	50µM*	.	.	.	-10%	-15%
N#Cc1ccc(C(C(=O)NC2CCCCC2)n2c(=O)c(-c3ccco3)nc3ccccc32)cc1 (stereo not drawn)	.	.	-75*	-9%	.	.
CC(NC(=O)c1cnn2c1NC(=C1CC1)C=C2C(F)F)c1ccncc1 (stereo not drawn)	-21%	.	.	.	11%	.

Bioassay records from PubChem BioAssay.
